Measurements from ChEMBL document CHEMBL5308504, “Tm Shift (DSF) assay results for EUbOPEN Chemogenomics Library” (2023).
Values joined by “and” are separate entries in the source; they are usually repeats but may differ in a detail not shown here. Identical values can stand only once.

biological target: Tyrosine-protein kinase ABL1 (Homo sapiens) (UniProt P00519); conditions: Compound concentration 20.0 uM, Protein concentration 2.0 uM, Result type QC Liability
Sequence (P00519 whole entry): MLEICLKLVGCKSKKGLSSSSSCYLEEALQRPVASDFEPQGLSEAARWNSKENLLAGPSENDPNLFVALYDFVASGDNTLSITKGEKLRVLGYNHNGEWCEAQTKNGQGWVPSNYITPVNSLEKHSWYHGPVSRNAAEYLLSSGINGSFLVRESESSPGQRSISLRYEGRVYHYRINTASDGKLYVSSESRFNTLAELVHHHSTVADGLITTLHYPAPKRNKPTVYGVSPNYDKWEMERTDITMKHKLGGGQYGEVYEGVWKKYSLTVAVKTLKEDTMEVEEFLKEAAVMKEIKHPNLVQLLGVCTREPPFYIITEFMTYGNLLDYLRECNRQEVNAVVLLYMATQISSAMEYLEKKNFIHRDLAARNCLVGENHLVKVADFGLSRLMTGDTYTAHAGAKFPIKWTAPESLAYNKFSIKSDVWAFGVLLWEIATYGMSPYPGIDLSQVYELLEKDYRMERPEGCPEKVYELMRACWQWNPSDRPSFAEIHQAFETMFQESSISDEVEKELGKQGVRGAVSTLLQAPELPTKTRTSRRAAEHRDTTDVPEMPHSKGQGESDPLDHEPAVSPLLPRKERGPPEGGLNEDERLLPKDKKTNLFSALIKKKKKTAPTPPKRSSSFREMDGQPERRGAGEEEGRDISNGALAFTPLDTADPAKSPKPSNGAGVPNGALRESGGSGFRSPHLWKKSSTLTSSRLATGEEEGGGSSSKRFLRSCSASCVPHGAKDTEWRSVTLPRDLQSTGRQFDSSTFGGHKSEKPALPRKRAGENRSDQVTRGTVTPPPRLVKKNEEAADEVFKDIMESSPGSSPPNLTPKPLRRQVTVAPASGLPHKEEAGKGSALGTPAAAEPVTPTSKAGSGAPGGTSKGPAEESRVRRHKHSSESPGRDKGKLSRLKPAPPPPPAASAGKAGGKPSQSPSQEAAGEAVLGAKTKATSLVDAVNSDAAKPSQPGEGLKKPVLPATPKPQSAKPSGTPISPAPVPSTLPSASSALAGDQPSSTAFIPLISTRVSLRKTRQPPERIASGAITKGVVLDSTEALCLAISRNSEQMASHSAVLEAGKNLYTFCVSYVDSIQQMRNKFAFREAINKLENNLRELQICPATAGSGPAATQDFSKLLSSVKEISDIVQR

| Structure (SMILES) | ΔTm |
| --- | --- |
| CC1CCN(c2ccnc(NCc3cn(C)cn3)n2)CC1 | -1.33 °C |
| O=C(O)C[C@H]1CC[C@H](c2ccc(NC(=O)c3nnc(Nc4ccc(F)c(F)c4)o3)cc2)CC1 | -0.04 °C |
| NCC1CCC(CNc2nc(NCc3ccccc3OC(F)(F)F)ncc2[N+](=O)[O-])CC1 (centres undefined) | 0.62 °C |
| CC(=O)Nc1c(F)cc(C(=O)N[C@H]2CC[C@H](O)CC2)cc1O[C@@H](C)c1ccccc1 | 0.21 °C |
| COc1ccc(-c2csc(NC(=O)[C@H]3CCCCN3S(=O)(=O)c3ccc(C)cc3)n2)cc1 | 0.82 °C |
| CCc1ccccc1C(=O)Nc1n[nH]c2c(C)c(F)c(C3C(C#N)=C(C)N(C)C(C)=C3C#N)cc12 | 0.41 °C |
| Cn1cnc(Cn2ccc3ccc(CNCc4[nH]c5ccccc5c4[C@H]4NC(=O)c5ccc(O)cc54)cc32)c1 | 0.28 °C |
| COc1cccc(CNc2ccc(S(=O)(=O)Nc3nc4ccccc4s3)cc2)c1O | 0.16 °C |
| C[C@@H]1OCC2(CCN(c3cnc(Sc4ccnc(N)c4Cl)c(N)n3)CC2)[C@@H]1N | 0.58 °C |
| CC(C)c1cnn2c(NCc3ccccc3)cc(NCCCCCCN)nc12 | -0.02 °C |
| O=C(O)CCCCN(CCc1ccccc1OCc1ccc(CCc2ccccc2)cc1)Cc1ccc(C(=O)O)cc1 | -0.26 °C |
| COc1ccc2c(O[C@@H]3C[C@H]4C(=O)N[C@]5(C(=O)O)CC5/C=C\CCCCC[C@H](NC(=O)OC5CCCC5)C(=O)N4C3)cc(-c3csc(NC(=O)C(C)C)n3)nc2c1C (some centres undefined) | 0.27 °C [middle of 4 runs] |
| C[C@@H](COCCC(=O)N1CCN(c2ncc(C(F)(F)F)cn2)CC1)Nc1cn[nH]c(=O)c1C(F)(F)F | 0.32 °C |
| CCn1c(=O)c2c(C)c(C(=O)N3CCC(O)CC3)sc2n(CCC(F)(F)F)c1=O | 0.35 °C |
| O=C(CNC(=O)c1ccc(-c2ccccc2)cc1)NC1CCCc2ccccc21 (centres undefined) | 0.75 °C |
| O=C1COc2cc(C(=O)N(Cc3ccc(C(=O)Nc4ccncn4)cc3)C3CC3)ccc2N1 | 0.5 °C |
| CC(=O)Oc1ccc2c(c1)[C@@]1(C)CCC[C@](C)(C(=O)OC(=O)[C@@]3(C)CCC[C@]4(C)c5cc(OC(C)=O)ccc5CC[C@@H]34)[C@@H]1CC2 | 0.17 °C |
| CC(C)C(=O)N1CCC(c2cn(C)c3ncc(NC(=O)c4cccc(C#N)c4)c(C(F)(F)F)c23)CC1 | -0.05 °C |
| Cc1nccn1-c1ccc(Sc2cccc(C3(C(N)=O)CCOCC3)c2)cc1 | -0.23 °C |
| CCn1c(CNC(=O)c2ncc(C)nc2N)[n+](CC)c2ccc(C(=O)N(C)CCN(C)C)cc21 | 0.1 °C |

| Structure (SMILES) | ΔTm |
| --- | --- |
| O=C(O)CCC/C=C\C[C@@H]1[C@@H](/C=C/[C@@H](O)COc2cccc(C(F)(F)F)c2)[C@H](O)C[C@@H]1O | 0.54 °C |
| COc1cc2nc(C)nc(N[C@H](C)c3cc(N)cc(C(F)(F)F)c3)c2cc1O[C@H]1CCOC1 | -0.37 °C |
| NCc1ccc(OCCCc2sc(-c3ccc4c(c3)/C(=N/Nc3nc5ccccc5s3)CCC4)nc2C(=O)O)cc1 | 0.43 °C |
| CN(C)C(=O)c1cc2cnc(Nc3ccc(N4CCN(CCCCNC(=O)COc5cccc6c5C(=O)N(C5CCC(=O)NC5=O)C6=O)CC4)cn3)nc2n1C1CCCC1 (centres undefined) | 0.61 °C |
| COc1cc2nc(-c3cc(F)ccc3O)nc(N[C@@H]3CNC[C@H]3C(C)(C)O)c2cc1OC | 2.31 °C |
| Cc1c(NC(=O)COc2ccc(Cl)cc2C(=O)c2cc(F)cc(C(F)(F)F)c2)ccc(C(=O)O)c1F | -0.06 °C and 0.75 °C |
| Cc1cc2nc(N3CCC(C(=O)NC4CCCC4)CC3)n(C(C)C)c2cc1C | 0.22 °C |
| CN(C)C/C=C/C(=O)Nc1cc2c(Nc3ccc(F)c(Cl)c3)ncnc2cc1OC[C@@H]1CCCO1 | 6.89 °C |
| CCCCCCC(Sc1nc(Cl)cc(NCc2ccc(-c3ccccc3)cc2)n1)C(=O)O (centres undefined) | -0.03 °C |
| COc1ccccc1Nc1nc(-c2nn(Cc3c(F)cc(OCCCO)cc3F)c3ccccc23)ncc1OC | 0.26 °C |
| CN1C(=O)Cc2ccc(-c3ccc(C[C@@H](C#N)NC(=O)[C@@H]4N[C@H]5CC[C@@H]4C5)c(F)c3)cc21 | -0.52 °C |
| CNC(=O)c1ccc2c(c1)NC(=O)/C2=C(\Nc1ccc(CN2CCCCC2)cc1)c1ccccc1 | 7.98 °C |
| CN(C)C/C=C/C(=O)Nc1ccc(C(=O)Nc2cccc(Nc3ncc(Cl)c(-c4c[nH]c5ccccc45)n3)c2)cc1 | 6.42 °C |
| COc1c(-c2cn(C3CCC(=O)NC3=O)nn2)csc1C(=O)N1CCCC1 (centres undefined) | 0.22 °C |
| CN[C@@H](C)C(=O)N[C@H](C(=O)N1CCC[C@H]1c1nc(C(=O)c2ccc(F)cc2)cs1)C1CCCCC1 | 0.09 °C |
| CN(CC(=O)Nc1ccc(F)c(F)c1F)C(=O)c1ccc2c(c1)OCCO2 | 0.3 °C |
| O=S(=O)(Nc1ccc(C(O)(C(F)(F)F)C(F)(F)F)cc1)c1cccs1 | 0.41 °C |
| O=C(O)Cc1ccc(CCNS(=O)(=O)c2ccc(Cl)cc2)cc1 | 0.25 °C |
| Cc1nccc(COC(=O)N2C[C@@H]3[C@@H](CNC(=O)c4ccc5[nH]nnc5c4)[C@@H]3C2)n1 | -0.16 °C |
